According to the supplement of paper PMC6555819:

How the values were obtained:
Test in all cases: PBM binding z-score (relative to random genomic background probes); higher = stronger binding; sequences stand for … in GC…GCGATTGACAGCGTAGAATGAAGG
[1] = system: PPARg:RXRa DBDmut IVT, anti-RXR (DBD mutation: RXRa K156A/R161A, NR concentration 270 nM, RXRa partner concentration 90 nM)
Procedure, shortened: (§1)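 The probes on custom Agilent 4×180K protein-binding microarrays were double-stranded, with 34-nt variable regions bearing direct-repeat seeds, single-nucleotide variants, half-site ablations and random human genomic background sequences. Incubation lasted 1 h with ligand-free nuclear receptor dimers in PBS pH 7.4, 2% milk, 0.02% Triton X-100, 1 mM DTT, 0.2 mg/mL BSA and 0.4 mg/ml salmon testes DNA. Antibodies against each partner (one per run) detected bound dimers, and fluorescence scans were regression-normalized. Binding z-scores take the random background probes as reference.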

[2] = system: PPARg:RXRa IVT, anti-PPARg (NR concentration 270 nM, RXRa partner concentration 90 nM)
Procedure, shortened: as §1

[3] = system: PPARg DBDmut:RXRa IVT, anti-PPARg (DBD mutation: PPARg1 K132A/R137A, NR concentration 270 nM, RXRa partner concentration 90 nM)
Procedure, shortened: as §1

[4] = system: PPARg DBDmut IVT, anti-PPARg (DBD mutation: PPARg1 K132A/R137A, NR concentration 270 nM)
Procedure, shortened: as §1

[5] = system: PPARg homodimer (NR concentration 180 nM)
Procedure, shortened: as §1

[6] = system: PXR:RXRa (NR concentration 270 nM, RXRa partner concentration 90 nM)
Procedure, shortened: as §1

[7] = system: PXR homodimer (NR concentration 270 nM)
Procedure, shortened: as §1

[8] = system: RARa:RXR (NR concentration 270 nM, RXRa partner concentration 90 nM)
Procedure, shortened: as §1

[9] = system: RARa homodimer (NR concentration 270 nM)
Procedure, shortened: as §1

[10] = system: RARb:RXRa (NR concentration 270 nM, RXRa partner concentration 90 nM)
Procedure, shortened: as §1

[11] = system: RARb homodimer (NR concentration 270 nM)
Procedure, shortened: as §1

[12] = system: RARg:RXRa (NR concentration 270 nM, RXRa partner concentration 90 nM)
Procedure, shortened: as §1

[13] = system: RARg homodimer (NR concentration 270 nM)
Procedure, shortened: as §1

[14] = system: RXRa DBDmut IVT, anti-RXR (DBD mutation: RXRa K156A/R161A, NR concentration 90 nM)
Procedure, shortened: as §1

[15] = system: RXRa homodimer (NR concentration 180 nM)
Procedure, shortened: as §1

[16] = system: THRa:RXRa (NR concentration 90 nM, RXRa partner concentration 90 nM)
Procedure, shortened: as §1

[17] = system: THRa homodimer (NR concentration 90 nM)
Procedure, shortened: as §1

[18] = system: VDR:RXRa (NR concentration 270 nM, RXRa partner concentration 90 nM)
Procedure, shortened: as §1

[19] = system: VDR homodimer (NR concentration 270 nM)
Procedure, shortened: as §1

Row | Sequence | PBM binding z-score [1] | PBM binding z-score [2] | PBM binding z-score [3] | PBM binding z-score [4] | PBM binding z-score [5] | PBM binding z-score [6] | PBM binding z-score [7] | PBM binding z-score [8] | PBM binding z-score [9] | PBM binding z-score [10] | PBM binding z-score [11] | PBM binding z-score [12] | PBM binding z-score [13] | PBM binding z-score [14] | PBM binding z-score [15] | PBM binding z-score [16] | PBM binding z-score [17] | PBM binding z-score [18] | PBM binding z-score [19]
1 | CCTACTGGGCCATCAGGTCATTGTTATCAACGTT | 4.42 | 5.23 | 1.61 | 0.711 | 1.35 | 1.63 | 0.409 | 2.03 | 0.317 | 2.07 | 2.4 | 1.8 | 1.75 | 0.592 | 0.877 | 3.26 | 3.28 | 1.52 | 1.99
2 | TTACCAAGGTGAAGGTCGTTGAACCCTCTGTAGA | 1.76 | 3.38 | 0.136 | 0.367 | 0.968 | 3.18 | 0.277 | 3.4 | -0.283 | 2.4 | 2.16 | 1.94 | 1.52 | 0.243 | 3 | 2.74 | 1 | 3.04 | 1.63
3 | TCTTTTAGATCAATAGAGGTTAAGAAAGTGCGCT | 1.67 | 1.53 | 1.94 | 1.81 | 0.69 | 3.35 | 0.207 | 2.08 | -0.186 | 1.23 | 1.25 | 1.22 | 1.09 | 0.967 | 1.58 | 2.4 | -0.64 | 2.22 | 0.459
4 | ACTATTAGTTGAGACGATGGCAACCGATAGGTTG | 0.172 | 0.0295 | 0.79 | 1.06 | 0.664 | -0.242 | -0.102 | -0.204 | 0.657 | -0.199 | -0.57 | 0.459 | 0.26 | 0.0509 | 0.0596 | -0.111 | -0.705 | -0.293 | 0.236
5 | TCGAGTAGGTTAGTCGGGGCAGTCAGCCAACATA | 2.19 | 1.95 | -0.923 | -0.0532 | -0.451 | -0.323 | -0.507 | 0.0728 | -0.469 | 0.59 | 0.699 | -0.199 | 0.0307 | 0.125 | -0.226 | 0.854 | -0.302 | 0.666 | -0.321
6 | CAAACTAGGTCAATAGGTCAAAGTCCGCTTCCCG | 8.58 | 8.3 | 2.88 | 0.687 | 6.16 | 4.57 | 0.894 | 6.73 | 3.02 | 5.04 | 5.26 | 7.95 | 6.55 | 2.03 | 6.54 | 3.62 | 1.05 | 4.64 | 2.03
7 | CCGACTGGAGCAAAGGTTACCATACTCAGTACGA | 2.35 | 3.51 | -0.17 | 0.137 | 0.916 | 1.77 | 0.124 | 2.73 | -0.322 | 1.74 | 2.17 | 1.89 | 1.29 | 0.545 | 2.57 | 1.39 | 0.122 | 1.17 | 0.17
8 | CCGACTGGGGCATAAGGTTACCATCAGCCAGCCC | 2.93 | 3.1 | -0.916 | -1.26 | 0.425 | 0.317 | -0.375 | 1.06 | -0.135 | 1.37 | 1.72 | 1.41 | 1 | -0.242 | 1.03 | 1.98 | 1.33 | -0.0341 | -0.0619
9 | TAGCCTAGGTCATTGGGGCAGTATAGTACGCATC | 3 | 4.45 | 0.832 | 0.251 | 1.66 | 1.89 | 0.425 | 2.52 | 0.554 | 3.83 | 3.31 | 3.93 | 4.23 | 1.67 | 2.99 | 2.96 | 1.28 | 3.19 | 1.8
10 | GGGACGAGGGCAAAGTTGATAGCATCTGTCGACG | 2.42 | 3.76 | 0.246 | 0.748 | 1.07 | 1.44 | 0.491 | 1.48 | 0.362 | 2.46 | 1.44 | 2.17 | 1.98 | 2.35 | 1.9 | 1.52 | 0.0608 | 1.47 | 1.85
11 | ACTATTAGTTGAGACGAGGACAACCGATAGGTTG | 0.000503 | 0.208 | 0.291 | 0.661 | 0.842 | 0.431 | 0.155 | 1.33 | 0.918 | 0.366 | 0.638 | 0.27 | 0.902 | 0.0973 | 0.226 | 3.9 | 2.56 | 0.286 | 0.657
12 | CCAGACAGGTTAGAAGGTAACTCAGCCTCGATTA | 0.311 | 0.0619 | -0.119 | -0.234 | 1.19 | 0.328 | 0.257 | 0.828 | 0.903 | 0.829 | 0.786 | 0.637 | 0.641 | 0.0628 | 0.699 | 0.493 | 0.212 | 0.114 | 0.658
13 | AATACAGGGTAATCGTAGGCCAGAGTACGCACAG | 2.12 | 2.19 | 0.939 | 0.00215 | -0.0424 | 0.0668 | 0.0801 | 0.578 | 0.101 | 0.525 | 0.578 | 0.923 | 0.637 | -0.324 | 0.61 | 1.34 | -0.13 | 0.0104 | 0.508
14 | CCTCGGAGGACTGAAGGTCAGAGCTGTCCGCTTT | -0.418 | -0.254 | -2.59 | -3.05 | 0.742 | 1.32 | -0.196 | 1.28 | -0.166 | 2.38 | 2.67 | 2.13 | 1.87 | -0.27 | 1.46 | 1.66 | -0.417 | 0.567 | -0.325
15 | CCTCGGAGGACAACAGGAGGTCAGGGCTGCCAGA | -0.161 | 0.479 | -0.962 | -1.94 | 1.52 | 2.11 | 0.134 | 2.83 | 0.694 | 3.01 | 3.69 | 3.63 | 3.49 | -0.237 | 2.24 | 2.96 | 1.34 | 1.62 | 0.949
